# About 2,100 (0.66%) of roughly 320,000 compounds were called active. Inconclusive results (about 53%) are left out. The call rests on the fitted dose curve; in most records, active means well fitted inhibition curve with a large enough effect in the signal ratio, with a control signal flat (not every such curve was filed as active); inconclusive means small, poorly fitted or top-dose-only effect, or effect the other way, or a change in a side signal; inactive means flat fitted curve, though single readings scatter; the % refers to the signal ratio. The sample as a whole holds a higher share of actives than the screen did.
# Assay: qHTS Assay for Lipid Storage Modulators in Drosophila S3 Cells;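 on cell number change: cells counted by Cell Tracker Red CMTPX staining in the red channel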
# Settings: BODIPY lipid droplet fluorescence, 18-24 h, cells fed with added oleic acid; cell number change: measured here: cell count max response; series mostly up to 46.1 µM
# Method in brief: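 Drosophila S3 cells got compounds at several concentrations plus oleic acid (400 uM solution). Laser-scanning cytometry with 488 nm excitation read lipid droplets at 500-530 nm and cells at 575-640 nm. Percent activity was relative to 20 uM Triacsin C.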
# Potency means the concentration at half of the fitted maximal effect.
Structure (SMILES),Potency,cell number change
CN1C/C(=C/c2cccnc2)C(=O)/C(=C/c2cccnc2)C1,1.84 µM (active),-16.3%
COc1ccc(NC2CCCN(C(=O)c3ccc4nc(C)c(C)nc4c3)C2)cc1OC (stereo not drawn),inactive,–
Cc1cccc(OCC(=O)Nc2ccc(S(=O)(=O)Nc3cc(C)nc(C)n3)cc2)c1,inactive,13.6%
COCCCN(C(=O)c1ccccc1)c1nc(-c2ccc(OC)cc2)cs1,9.2 µM (active),5.82%
O=C(COC(=O)c1cccc(S(=O)(=O)N2CCc3ccccc32)c1)Nc1ncc(C(F)(F)F)cc1Cl,inactive,-1.02%
CCSc1nnc(NC(=O)CSc2nnc(-c3c[nH]c4ccccc34)n2CC)s1,inactive,11.1%
COc1ccc2[nH]c(C)c(CN3CCCCC3)c(=O)c2c1,inactive,-15.2%
COc1ccc(C(=O)N/C(=C\c2cn(C)c3ccccc23)C(=O)N2CCN(C)CC2)cc1,inactive,12.5%
CN(c1cccc(NC(=O)CN(c2cccc(Cl)c2)S(=O)(=O)c2ccc(Cl)cc2)c1)S(C)(=O)=O,inactive,-18.4%
C/C(Cl)=C\Cn1c(NCCc2ccccc2)nc2c1c(=O)n(C)c(=O)n2C,6.51 µM (active),-18.8%
Cc1cccc(N2CCN(C(=O)COc3ccc4c(c3)CCC4)CC2)c1C,inactive,1.12%
COc1ccc(/C=C(/C#N)C(=O)NC2CCCCC2)cc1Br,inactive,-11.6%
Oc1ccc(-c2csc(-c3cccnc3)n2)cc1O,inactive,-16.9%
COc1ccc(NC2CCCN(C(=O)CN3C(=O)c4ccccc4C3=O)C2)cc1OC (stereo not drawn),18.4 µM (active),-13.7%
COc1ccccc1CNC(=O)C(C)n1nc(C)c2c(C)n(-c3ccccc3)nc2c1=O (stereo not drawn),5.8 µM (active),-4.13%
Cc1c(C(=O)N(Cc2ccccc2)C2CCS(=O)(=O)C2)oc2ccccc12 (stereo not drawn),inactive,19%
Cn1c2ccccc2c(=O)c2ccc(-c3ccc4c(c3)OCO4)cc21,inactive,-21%
COc1ccc(N(CC(=O)N/N=C/c2cc3ccc(OC)cc3nc2Cl)S(=O)(=O)c2ccccc2)cc1,inactive,5.98%
Cc1ccccc1NC(=O)C(=O)NC(C)CCc1ccccc1 (stereo not drawn),7.31 µM (active),7.44%
Cc1ccccc1CN1CCC(n2nccc2NC(=O)CCOc2ccccc2)CC1,inactive,–
CCCC(=O)Nc1cccc(Oc2ccc3c(c2)C(=O)NC3=O)c1,1.46 µM (active),-28.1%
Cc1ccc(N2C(=O)N3[C@H](c4cccc(C)c4)[C@@H]4C(=O)N(Cc5ccccc5)C(=O)[C@@H]4[C@]3(C)C2=O)cc1,inactive,-18.1%
C#CCOC(=O)C[N+](C)(C)CC=C,inactive,12.5%
CN=C1S/C(=C\c2ccc(O)c(Br)c2)C(=O)N1C,inactive,-7.22%

Structure (SMILES),Potency,cell number change
Cc1cccc(OCCOCCN2CCOCC2)c1C,inactive,8.47%
Cc1ccc2c(c1)c1nnc(SCC(=O)NC3CC3)nc1n2C,5.8 µM (active),0.855%
Cc1ccc(NC(=O)CSc2nnc(C3CC3)n2N)cc1S(=O)(=O)N1CCOCC1,inactive,12.4%
CC1CCN(S(=O)(=O)c2ccc3ccccc3c2)CC1,3.26 µM (active),5.85%
CCOC(=O)c1nn(-c2ccc(Cl)cc2Cl)c(=N)c(C#N)c1C,18.4 µM (active),4.21%
Cc1noc(C)c1COC(=O)c1cc(S(=O)(=O)N2CCOCC2)ccc1F,inactive,4.32%
COc1ccc2nc(NC(=S)NC(=O)c3ccco3)sc2c1,inactive,10%
Nc1ccc(C(=O)N/N=C/c2c[nH]c3ccccc23)cc1,inactive,14.6%
Cc1oc(-c2ccccc2F)nc1CN1CCC(C(=O)NCc2cccnc2)CC1,inactive,15.7%
CCOc1ccc(N(CC(=O)NC(C(C)C)C(C)C)S(=O)(=O)c2ccc(OC)c(OC)c2)cc1,inactive,14%
O=C(c1cnccn1)N1CCN(c2ccccc2F)CC1,inactive,-10.1%
CCOC(=O)C1CCN(c2cc3c(cc2NC(=O)c2ccccc2)n(C)c(=O)n3C)CC1,3.66 µM (active),–
CC(=O)c1cccc(NC(=O)C2CC(=O)N(Cc3ccccc3)C2)c1 (stereo not drawn),inactive,–
COc1cccc(CNC(=O)CCC2CCCN(C(=O)c3cc(C)on3)C2)c1 (stereo not drawn),inactive,6.95%
CCOC(=O)c1csc(NC(=O)C(C)(C)C)n1,inactive,-3.51%
COc1ccc(S(=O)(=O)N2CCCCCC2)cc1C(=O)Nc1ccc(C)cn1,inactive,–
Cc1cn(Cc2ccccc2)c(=O)[nH]c1=O,inactive,-5.94%
Cc1ccc(OCc2nnc(SCC(=O)NC3CCCCC3)n2C)cc1,inactive,20.5%
COc1cccc(-n2c(SCC(=O)OC(C)C)nnc2-c2cccnc2)c1,inactive,–
Cc1nn(Cc2ccc(Cl)cc2)c(C)c1NC(=O)CCCn1nc(C)c([N+](=O)[O-])c1C,2.31 µM (active),3.25%
O=C(NC1(Cc2ccc(O)cc2)CCCCC1)c1ccccc1,5.17 µM (active),-23.1%
Cc1cccc(-c2ccc3ncnc(N(C)Cc4ccco4)c3c2)c1,inactive,-20.6%
COc1ccc(CNC(=O)C2(c3ccc(Cl)cc3)CC2)cc1,inactive,15.2%
COc1ccc(CNC(=O)COC(=O)c2cc3ccccc3o2)cc1,inactive,–

Structure (SMILES),Potency,cell number change
Cn1c(=O)c2sccc2n2c(CCCC(=O)NCc3ccco3)nnc12,inactive,-10.3%
O=C(Nc1cccc(NC(=O)c2ccc(Br)o2)c1)c1ccccc1,inactive,-12.9%
COCCn1c(SCC(=O)c2c(N)n(C3CC3)c(=O)[nH]c2=O)nnc1-c1ccc(Cl)cc1,inactive,-5.22%
COc1ccc(/C=C2/SC(=O)N(CC(O)Cn3c4ccccc4c4ccccc43)C2=O)cc1 (stereo not drawn),inactive,-7.54%
COc1cc(C=O)ccc1OCC(=O)Nc1ccccc1N1CCOCC1,2.59 µM (active),-24.3%
N#Cc1ccc(COc2cccc3cccnc23)cc1,inactive,-22.2%
NC(=O)Cn1nc([N+](=O)[O-])nc1Oc1ccc(Br)cc1,inactive,-1.14%
Cc1ccc2c(c1)C1CN(C)CCC1N2S(=O)(=O)c1cccc(F)c1 (stereo not drawn),14.6 µM (active),-8.15%
COc1ccccc1Nc1nc(N)nc(CSC(=S)N2CCC(C)CC2)n1,inactive,8.57%
O=C(CCNC(=O)N1CC(=O)Nc2ccccc21)Nc1ccc(Br)cc1F,inactive,-22.5%
CN1C(C(=O)NCc2ccco2)CC2Cn3c(nc4cc5ccccc5cc43)C21 (stereo not drawn),inactive,2.89%
CCn1c(CCNC(=O)c2ccc(C)cc2)n[nH]c1=S,inactive,22.9%
CN(C)c1ccc(C(=O)N2CCCC(CCC(=O)N3CCN(c4ccccn4)CC3)C2)cc1 (stereo not drawn),inactive,-25.3%
O=C(CN1CCN(c2ccc(O)cc2)CC1)Nc1cc(S(=O)(=O)N2CCCC2)ccc1Cl,inactive,-1.92%
CCCCCn1c(=O)[nH]c2cc(C(=O)N3CCN(CC)CC3)ccc2c1=O,inactive,–
COCC(=O)Nc1ccc(OCc2ccccc2)cc1,inactive,4%
CCS(=O)(=O)CCSc1nc(C)cc(C)c1C#N,inactive,5.68%
COc1ccc(NC2CCCN(C(=O)CCN3CCCC3=O)C2)cc1 (stereo not drawn),inactive,24.3%
COCC(=O)N1CCN(c2cccc(Cl)c2)CC1,inactive,-20.3%
Cc1ccc(NS(=O)(=O)N(C)C)cc1,inactive,–
O=C(CN1C(=O)NC2(CCc3ccccc32)C1=O)c1ccc(Br)s1 (stereo not drawn),4.11 µM (active),10.8%
Cc1cc(C)cc(OCC(=O)OCC(=O)NCc2cccs2)c1,inactive,-3.19%
O=C(COC(=O)c1ccc(S(=O)(=O)NCc2ccco2)cc1)NC1CCCCC1,inactive,0.997%
COc1cc(C(=O)NCCN2C(=O)S/C(=C\c3ccc(F)cc3)C2=O)ccc1OCC(=O)N1CCOCC1,inactive,15.3%

Structure (SMILES),Potency,cell number change
Cc1ccc(SCc2cc(=O)n3[nH]c(C)nc3n2)cc1,inactive,–
CC(C)CC(=O)/C=C/n1c(=S)oc2ccccc21,23.1 µM (active),-3.17%
Cc1ccc(NC(=O)CSc2nnc(CNC(=O)c3ccco3)n2C)cc1,inactive,–
Cc1cccc(NC(=O)N2CCCC(CNC(=O)c3ccccc3Cl)C2)c1C (stereo not drawn),20.6 µM (active),-15%
Nc1ncc(S(=O)(=O)c2ccc(Cl)cc2)c(N)n1,inactive,19.4%
O=C(CSc1nnc(NC(=O)c2ccccc2)s1)NC1CCCC1,inactive,-5.42%
O=C(c1ccc(Cl)cc1)N1CCN(c2ccc(F)cc2)CC1,inactive,-2.3%
C=CCn1c(C)c(C(C)=O)c(N2CCCC2)nc1=S,inactive,0.195%
Cc1ccc(-n2c(C)nnc2SCC(=O)N2CCc3ccccc3C2)cc1,inactive,-10.8%
NC(Cc1ccccc1)C(O)(c1ccccc1)c1ccccc1 (stereo not drawn),inactive,-20.2%
COc1cc(OC)c(OC)cc1/C=N/n1c(C)nc2ccccc2c1=O,inactive,16.2%
O=C(NC1CCCCC1)C1CCCN(S(=O)(=O)c2ccc(F)cc2)C1 (stereo not drawn),inactive,2.52%
Cc1ccc(S(=O)(=O)CC(=O)Nc2nc(-c3ccccc3)cs2)cc1,inactive,–
Cn1c(Cn2c3ccccc3c3ccccc32)n[nH]c1=S,inactive,-6.36%
CC(=O)Nc1sc(NC(=O)c2ccc([N+](=O)[O-])cc2)nc1-c1cccs1,inactive,7.62%
COc1ccc(N2CCN(CC(=O)c3ccccc3)CC2)cc1,inactive,8.26%
COc1ccc(NC(=O)COC(=O)C2CCC2)cc1Cl,inactive,12.2%
O=C(c1cccc(Cl)c1)N1CCCC(C(=O)N2CCCCCC2)C1 (stereo not drawn),inactive,-0.867%
COc1ccc(NC(=O)CCC(=O)N/N=C/c2cccnc2)cc1,inactive,1.18%
CNC(C)C#Cc1ccc2oc3cccc(OC)c3c(=O)c2c1 (stereo not drawn),inactive,16.5%
O=C(O)c1c2c(nc3ccc(Cl)cc13)CCC2,0.0517 µM (active),–
Cc1nn(CCCC(=O)NCc2ccc(Cl)cc2)c(C)c1[N+](=O)[O-],inactive,–
CCCN(CCC)C(=O)Cn1c(=O)n(CCCC(=O)NCc2ccco2)c(=O)c2sccc21,inactive,2.76%
COCCNC(=O)c1onc(CSc2nc3ccccc3[nH]2)c1C(=O)NCCOC,inactive,-7.78%

# From PubChem BioAssay AID2685 (National Center for Advancing Translational Sciences (NCATS), 2010)
